The record followed here is PubChem BioAssay AID1159580 (chemical genetic matrix, 2015).

Hit rate of the full screen: of about 5,500 compounds, about 2,000 (36%) were called active. Another 18% or so got no clear call; they are omitted. Some of the results follow. A number with no mark means an inactive call. Cut-off read from the data, not from the text of the source: active = normalized growth mostly below about 0.91 (no sharp cut-off); inconclusive = no clear call, values can overlap the other calls; inactive = mostly above about 0.92.

This assay can be described thus: chemical genetic growth profiling, strain panel (AID 1159580).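 Note: tested at 20 µM; growth read once vehicle control cultures reached saturation at 30 °C; 1 = growth at the plate median or of vehicle wells.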 As to conditions: growth OD.
[1] abbreviates: S. cerevisiae deletion strains, locus YAL040C, strain CLN3, stronger effect = lower value.
Where [2] appears, read: S. cerevisiae deletion strains, locus YDR363W, strain ESC2, stronger effect = lower value.
The mark [3] stands for this setting: S. cerevisiae deletion strains, locus YER002W, strain NOP16, stronger effect = lower value.
Setting [4] is: S. cerevisiae deletion strains, locus YMR307W, strain GAS1, stronger effect = lower value.
Where [5] appears, read: S. cerevisiae deletion strains, locus YNL153C, strain GIM3, stronger effect = lower value.
Setting [6] is: S. cerevisiae deletion strains, locus YNL175C, strain NOP13, stronger effect = lower value.
The mark [7] stands for this setting: S. cerevisiae deletion strains, locus YNL197C, strain WHI3, stronger effect = lower value.
Where [8] appears, read: S. cerevisiae deletion strains, locus YNL224C, strain SQS1, stronger effect = lower value.
[9] abbreviates: S. cerevisiae deletion strains, locus YOR083W, strain WHI5 (second series), stronger effect = lower value.
Where [10] appears, read: S. cerevisiae deletion strains, locus YPL055C, strain LGE1, stronger effect = lower value.
Setting [11] is: S. cerevisiae deletion strains, locus YPL241C, strain CIN2, stronger effect = lower value.
Where [12] appears, read: S. cerevisiae deletion strains, locus YAL013W, strain DEP1, stronger effect = lower value.
Setting [13] is: S. cerevisiae deletion strains, locus YBR229C, strain ROT2, stronger effect = lower value.
Setting [14] is: S. cerevisiae deletion strains, locus YDL101C, strain DUN1, stronger effect = lower value.
Where [15] appears, read: S. cerevisiae deletion strains, locus YDR150W, strain NUM1, stronger effect = lower value.
Where [16] appears, read: S. cerevisiae deletion strains, locus YEL061C, strain CIN8, stronger effect = lower value.
The mark [17] stands for this setting: S. cerevisiae deletion strains, locus YGR078C, strain PAC10, stronger effect = lower value.
The mark [18] stands for this setting: S. cerevisiae deletion strains, locus YGR229C, strain SMI1, stronger effect = lower value.
The mark [19] stands for this setting: S. cerevisiae deletion strains, locus YHR030C, strain SLT2, stronger effect = lower value.
Where [20] appears, read: S. cerevisiae deletion strains, locus YHR087W, strain rtc3, stronger effect = lower value.
Where [21] appears, read: S. cerevisiae deletion strains, locus YJL187C, strain SWE1, stronger effect = lower value.
The mark [22] stands for this setting: S. cerevisiae deletion strains, locus YJR043C, strain POL32, stronger effect = lower value.
The mark [23] stands for this setting: S. cerevisiae deletion strains, locus YJR075W, strain HOC1, stronger effect = lower value.
Where [24] appears, read: S. cerevisiae deletion strains, locus YKL190W, strain CNB1, stronger effect = lower value.
The mark [25] stands for this setting: S. cerevisiae deletion strains, locus YLR039C, strain RIC1, stronger effect = lower value.
The mark [26] stands for this setting: S. cerevisiae deletion strains, locus YLR058C, strain SHM2 (second series), stronger effect = lower value.
The mark [27] stands for this setting: S. cerevisiae deletion strains, locus YLR085C, strain ARP6, stronger effect = lower value.
Setting [28] is: S. cerevisiae deletion strains, locus YLR262C, strain YPT6, stronger effect = lower value.
The mark [29] stands for this setting: S. cerevisiae deletion strains, locus YML094W, strain GIM5, stronger effect = lower value.
The mark [30] stands for this setting: S. cerevisiae deletion strains, locus YMR219W, strain ESC1, stronger effect = lower value.
Where [31] appears, read: S. cerevisiae deletion strains, locus YMR263W, strain SAP30, stronger effect = lower value.
The mark [32] stands for this setting: S. cerevisiae deletion strains, locus YNL128W, strain TEP1, stronger effect = lower value.
The mark [33] stands for this setting: S. cerevisiae deletion strains, locus YNL298W, strain CLA4 (second series), stronger effect = lower value.
[34] abbreviates: S. cerevisiae deletion strains, locus YNL322C, strain KRE1, stronger effect = lower value.
Where [35] appears, read: S. cerevisiae deletion strains, locus YNR030W, strain Alg12, stronger effect = lower value.
The mark [36] stands for this setting: S. cerevisiae deletion strains, locus YPR135W, strain CTF4, stronger effect = lower value.
Where [37] appears, read: S. cerevisiae deletion strains, locus YDL134C, strain PPH21, stronger effect = lower value.
[38] abbreviates: S. cerevisiae deletion strains, locus YOL006C, strain TOP1, stronger effect = lower value.

Regarding `N[C@@H](CCl)C(=O)O`, the normalized growth reads like this: under setting [1], 0.98; under setting [2], 1.03; under setting [3], 0.99; under setting [4], 0.993; under setting [5], 1.05; under setting [6], 1.01. For the same compound, the normalized growth is 1.03 under setting [7]; 0.996 under setting [8]; 1.01 under setting [9]; 1.02 under setting [10]; 1 under setting [11].

For `CC(=O)c1cc2cc(Br)ccc2oc1=O`, the normalized growth was 0.987 under setting [12]; 0.967 under setting [13]; 0.998 under setting [14]; 0.994 under setting [15]; 0.975 under setting [16]; 0.976 under setting [17]. For the same compound, the normalized growth was 0.994 under setting [18]; 0.818 under setting [19]; 0.96 under setting [20]; 0.97 under setting [21]; 0.984 under setting [22]; 0.948 under setting [23]. The normalized growth reads like this: under setting [24], 0.992; under setting [25], 0.618 (active); under setting [26], 0.964; under setting [27], 0.936; under setting [28], 0.628 (active); under setting [29], 0.999. Further, the normalized growth is 0.96 under setting [30]; 1 under setting [31]; 1.01 under setting [32]; 0.994 under setting [5]; 0.983 under setting [33]; 0.964 under setting [34]. In addition, the normalized growth under setting [35] is 0.97, the normalized growth under setting [10] is 1.02, the normalized growth under setting [11] is 0.964 and the normalized growth under setting [36] was 0.717.

Take `CC(=O)Nc1cc2ccccc2oc1=O`: the normalized growth under setting [12] was 1; the normalized growth under setting [13] is 1; the normalized growth under setting [14] is 0.975; the normalized growth under setting [37] was 1; the normalized growth under setting [15] was 0.986; the normalized growth under setting [16] was 1.02. Besides, the normalized growth reads like this: under setting [17], 1.01; under setting [18], 0.997; under setting [19], 0.942; under setting [20], 0.988; under setting [22], 1.01; under setting [23], 0.997. The normalized growth reads like this: under setting [24], 1; under setting [25], 1.06; under setting [26], 1.01; under setting [27], 1.01; under setting [28], 1.04; under setting [29], 0.997. Besides, the normalized growth was 1 under setting [30]; 0.996 under setting [31]; 1.09 under setting [4]; 0.984 under setting [5]; 0.998 under setting [33]; 1.01 under setting [34]. The normalized growth by setting is: under setting [35], 1; under setting [38], 0.958; under setting [10], 0.969; under setting [11], 0.985; under setting [36], 0.946.

Regarding `CC(=O)c1cc2ccccc2oc1=O`, the normalized growth is 1.02 under setting [12]; 1.01 under setting [13]; 0.961 under setting [14]; 1.02 under setting [37]; 0.94 under setting [15]; 1.01 under setting [16]. For the same compound, the normalized growth is 0.986 under setting [17]; 1 under setting [19]; 1.03 under setting [20]; 0.999 under setting [21]; 0.999 under setting [22]; 0.988 under setting [23]. Moreover, the normalized growth was 1.05 under setting [25]; 1.01 under setting [26]; 1.08 under setting [27]; 1 under setting [28]; 1.02 under setting [29]; 0.993 under setting [30]. Also, the normalized growth by setting is: under setting [31], 1.02; under setting [32], 1.01; under setting [5], 1.01; under setting [33], 1.07; under setting [34], 0.99; under setting [35], 1.05. The normalized growth is, setting by setting: under setting [38], 1.02; under setting [10], 1.13; under setting [11], 1.03; under setting [36], 0.984; (S. cerevisiae strains, strain wild type, stronger effect = lower value) 1.03.

Turning to `CCCCCCCCCCCCCCCCOCC(COCC(F)(F)F)OP(=O)(O)OCO` (stereo unspecified), the normalized growth is, setting by setting: under setting [12], 0.947; under setting [1], 1; (S. cerevisiae deletion strains, locus YCL061C, strain MRC1 (second series), stronger effect = lower value) 0.987; under setting [2], 0.968; under setting [3], 0.995; under setting [18], 0.767 (active). In addition, the normalized growth reads like this: under setting [23], 1.03; under setting [31], 1.02; under setting [6], 0.995; under setting [7], 1; under setting [8], 0.964; under setting [9], 0.988. The normalized growth runs as follows: under setting [10], 0.881 (active); under setting [11], 0.988.
